# PubChem BioAssay (NCATS)
# Values joined by “and” are separate entries in the source; they are usually repeats but may differ in a detail not shown here. Equal values may be shown once. Inconclusive results are not listed. Active and inactive are the calls of the source. Unless noted, calls come from the whole dose curve; as a rule, active = well fitted curve in the direction sought with a large enough effect; inconclusive = small, poorly fitted or top-dose-only effect, or another doubt; inactive = no such curve, though single readings can be large; an effect the other way counts as inactive or inconclusive.
# Columns and labels:
# [1] = qHTS assay for small molecule agonists of the antioxidant response element (ARE) signaling pathway (AID 651741; active = well fitted activation curve with a large enough effect in the signal ratio; the % refers to the signal ratio; note: potency is the fitted concentration of half-maximal effect)
# Outline: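 Beta-lactamase reporter expression driven by the antioxidant response element in HepG2 cells was detected by fluorescence with LiveBLAzer B/G FRET substrate (2 h, room temperature) following 16 h compound treatment at 37 C.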
# [2] = qHTS assay for small molecule activators of the p53 signaling pathway (AID 651743; active = well fitted activation curve with a large enough effect in the signal ratio, not every such curve was filed as active; the % refers to the signal ratio; note: % of control where 0% means no effect); details: HCT-116 p53RE-bla, beta-lactamase FRET ratio, 16 h; activation: stronger effect = higher value
# Outline: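 Here HCT-116 cells with an integrated p53-responsive beta-lactamase gene were incubated with compounds (16 hours, 37 C) after a 5-hour plating period; beta-lactamase activity was detected as fluorescence intensity via B/G FRET substrate.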
# [3] = qHTS assay for small molecule disruptors of the mitochondrial membrane potential - 1 hr assay (AID 651754; calls by dose curve; note: % is set by controls: 0 for no effect and ±100 for the full control effect; nearly all actives have a fitted effect of over 35% in size)
# Outline: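 Read-out: dye fluorescence at 490 nm ex/535 nm em (monomers) and 540 nm ex/590 nm em (aggregates) in HepG2 cells. Compound exposure 1 hr at 37C, followed by 30 min dye loading.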
# [4] = qHTS assay for small molecule disruptors of the mitochondrial membrane potential - 5 hr assay (AID 651755; calls by dose curve; note: % is set by controls: 0 for no effect and ±100 for the full control effect; nearly all actives have a fitted effect of over 40% in size)
# Outline: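 Seed HepG2 overnight, add compound, incubate 5 hr at 37C and 5% CO2, stain 30 min with Mito-MPS, then measure monomer (490/535 nm) and aggregate (540/590 nm) fluorescence.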
# [5] = molecular target: Tumor necrosis factor (Homo sapiens) (UniProt P01375); test: qHTS assay to identify small molecules that stimulate Tumor Necrosis Factor-alpha (TNF-alpha) secretion (AID 651757; active = well fitted curve in the direction sought with a large enough effect in the signal ratio; the % refers to the signal ratio; note: 0% is about no effect)
# Tumor necrosis factor (Homo sapiens), sequence (P01375 whole entry, looked up): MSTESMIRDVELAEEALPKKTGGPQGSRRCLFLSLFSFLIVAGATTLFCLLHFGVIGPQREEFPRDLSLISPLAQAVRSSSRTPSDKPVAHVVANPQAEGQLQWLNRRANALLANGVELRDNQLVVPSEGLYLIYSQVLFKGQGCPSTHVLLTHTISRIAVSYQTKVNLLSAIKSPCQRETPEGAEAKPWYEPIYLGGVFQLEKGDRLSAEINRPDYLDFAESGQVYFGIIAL
# Outline: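 THP-1 cells, 3000/well; compound 17 hrs, 37 C; add cryptate/XL665 anti-TNF-alpha antibody pair; 3 hr RT; TR-FRET (HTRF) read of secreted TNF-alpha. Quantitative HTS format.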
# [6] = qHTS assay for environmental chemicals that activate the Aryl hydrocarbon Receptor (AhR) signaling pathway (AID 651777); details: 1A2-DRE human hepatoma cells, luciferase, 24 h; stronger effect = higher value; note: % of control where 0% means no effect; nearly all actives have a fitted effect of over 15% in size
# Outline: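 Induction of CYP1A2 transcription through AhR is detected by luciferase in 1A2-DRE hepatoma cells. Compounds or DMSO act for 24 hr at 37 C before a 30 min One-Glo step at room temperature.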
# [7] = molecular target: Peroxisome proliferator-activated receptor alpha (Homo sapiens) (UniProt Q07869); test: qHTS assay for small molecule agonists of the peroxisome proliferator-activated receptor alpha (PPARalpha) signaling pathway (AID 651778); details: PathHunter PPARalpha complementation, chemiluminescence, 6 h; max response: stronger effect = higher value; note: % of control where 0% means no effect
# Peroxisome proliferator-activated receptor alpha (Homo sapiens), sequence (Q07869 whole entry, looked up): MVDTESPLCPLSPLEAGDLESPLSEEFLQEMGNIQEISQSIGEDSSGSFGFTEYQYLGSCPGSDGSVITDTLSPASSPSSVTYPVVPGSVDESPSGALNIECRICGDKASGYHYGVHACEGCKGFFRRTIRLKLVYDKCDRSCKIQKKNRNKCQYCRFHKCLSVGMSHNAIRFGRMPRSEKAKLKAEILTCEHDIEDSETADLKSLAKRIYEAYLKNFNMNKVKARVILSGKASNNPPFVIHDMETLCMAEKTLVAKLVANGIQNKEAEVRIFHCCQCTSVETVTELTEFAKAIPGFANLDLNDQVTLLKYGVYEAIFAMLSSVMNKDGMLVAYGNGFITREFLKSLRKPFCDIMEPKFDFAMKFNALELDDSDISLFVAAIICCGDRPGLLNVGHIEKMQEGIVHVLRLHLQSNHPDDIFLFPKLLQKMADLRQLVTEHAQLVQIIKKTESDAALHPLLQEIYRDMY
# Outline: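 Cells plated at 2,000/well and held overnight at 37 C, 5% CO2, then compound added by pin tool for 6 hr; after PathHunter detection reagent and 60 min at room temperature, chemiluminescence from enzyme complementation was read.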
# [8] = molecular target: Nuclear receptor ROR-gamma (Homo sapiens) (UniProt P51449); test: qHTS assay for small molecule antagonists of the retinoid-related orphan receptor gamma (ROR-gamma) signaling pathway (AID 651802);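 note: CHO cells with doxycycline-induced ROR-gamma expression; luciferase reporter luminescence driven by ROR response element; % is set by controls: 0 for no effect and ±100 for the full control effect; nearly all actives have a fitted effect of over 60% in size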
# Nuclear receptor ROR-gamma (Homo sapiens), sequence (P51449 whole entry, looked up): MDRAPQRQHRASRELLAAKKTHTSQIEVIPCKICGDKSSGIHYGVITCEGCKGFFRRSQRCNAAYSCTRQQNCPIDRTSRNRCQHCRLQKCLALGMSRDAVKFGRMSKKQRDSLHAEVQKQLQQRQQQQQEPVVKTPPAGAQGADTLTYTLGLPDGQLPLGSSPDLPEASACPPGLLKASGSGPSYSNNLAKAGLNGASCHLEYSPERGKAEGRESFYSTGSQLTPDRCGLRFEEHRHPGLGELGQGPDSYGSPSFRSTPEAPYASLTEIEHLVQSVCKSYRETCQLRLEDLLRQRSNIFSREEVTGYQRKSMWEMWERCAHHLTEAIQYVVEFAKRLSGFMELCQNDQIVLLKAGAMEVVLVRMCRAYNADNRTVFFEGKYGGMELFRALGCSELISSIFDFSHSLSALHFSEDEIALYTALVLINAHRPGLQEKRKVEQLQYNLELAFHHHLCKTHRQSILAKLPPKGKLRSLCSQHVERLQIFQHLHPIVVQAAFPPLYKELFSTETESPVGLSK
# Outline: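 Luciferase read-out: ONE-Glo luminescence after 30 min at room temperature, following 16hr doxycycline induction at 37C, 5% CO2 of CHO cells with TET-inducible ROR and RORE-LUC reporter; decreased luminescence = reduced reporter activity.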
# [9] = qHTS assay for small molecule agonists of the antioxidant response element (ARE) signaling pathway measured by Nrf2-dependant transcriptional activity - cell viability counter screen (AID 720653; active = well fitted curve in the direction sought with a large enough effect in the repeat runs; an effect the other way counts as inactive or inconclusive; note: % is set by controls: 0 for no effect and ±100 for the full control effect); details: ARE-bla HepG2 viability, CellTiter-Glo ATP luminescence, 16 h; stronger effect = lower value
# Outline: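 ARE-bla HepG2 cells (2,000/well) rested 5 hrs at 37C/5% CO2, then exposed to compounds in DMSO for 16 hrs. Viability was read in the same wells as intracellular ATP by luminescence, 30 min at room temperature after reagent addition.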
# [10] = qHTS assay for small molecule activators of the nuclear factor-kappa B (NF-kB) signaling pathway (AID 651749; active = well fitted activation curve with a large enough effect in the signal ratio; the % refers to the signal ratio; note: % of control where 0% means no effect); details: NF-kB-bla ME-180 cells, beta-lactamase FRET ratio, 16 h; stronger effect = higher value
# Outline: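 Beta-lactamase reporter expression, controlled by NF-kB response elements in ME-180 cells, was quantified fluorometrically via FRET disruption; cells at 2,000/well had been incubated with 23 nL test compound for 16 hr.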
# [11] = qHTS Assay for Identification of Small Molecule Antagonists for NFkB Signaling Pathway. (AID 624479; calls by dose curve;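 note: pathway stimulated with TNF alpha; potency is the fitted concentration of half-maximal effect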)
# [12] = Cell Proliferation Assay against the HBL1 Cell Line (AID 651646); details: HBL1 DLBCL cells; at 46.1 µM (top of the series) unless noted;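 note: cells exposed to compound for 48 h before reading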
# Outline: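 After a 48 h incubation of 500 HBL1 cells/well in phenol red-free RPMI plus 5% FBS, relative luciferase units from CellTiter-Glo gave percent activity against DMSO and 9.2 uM bortezomib (final) controls.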
# [13] = Cell Proliferation Assay against the TMD8 Cell Line (Caspase readout at 8 hrs) (AID 651713); note: potency is the fitted concentration of half-maximal effect
# Outline: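 Apoptosis readout: caspase 3/7 luminescence (Caspase-Glo), 15 min RT. Cells: TMD8, 500/well, RPMI + 5% FBS, no phenol red. Exposure 8 h, 37C. % activity vs DMSO = 0, bortezomib 9.2 uM final = 100.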
# [14] = qHTS for small molecule inhibitors of Yes1 kinase: Counter Assay (AID 686950);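 note: no kinase present so only ADP-Glo detection of a fixed ADP amount is tested; luminescence from ADP-Glo reporting ADP in a fixed ATP and ADP mixture; 0% = DMSO wells with ATP plus ADP and -100% = ATP-only wells without ADP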
# Outline: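 Measuring interference with ADP-Glo, the assay ran 60 min at room temperature on an ATP/ADP mix lacking enzyme. Values were normalized to ATP-plus-ADP (maximum) and ATP-only (minimum) DMSO controls.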
# [15] = Cell Proliferation Assay against the TMD8 Cell Line (Caspase readout at 16 hrs) (AID 651712); note: potency is the fitted concentration of half-maximal effect
# Outline: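 16 h, 37 °C, TMD8 (500 cells/well), RPMI/5% FBS no phenol red; Caspase-Glo 3/7, 15 min RT, luminescence; %act: DMSO 0, bortezomib 9.2 uM final 100.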
# [16] = molecular target: Tyrosine-protein kinase Yes (Homo sapiens) (UniProt P07947); test: qHTS for small molecule inhibitors of Yes1 kinase: Primary Screen (AID 686947);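 note: plate controls were DMSO with enzyme for no effect and no-enzyme DMSO wells for full effect; nearly all actives have a fitted effect of over 60% in size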
# Tyrosine-protein kinase Yes (Homo sapiens), sequence (P07947 whole entry, looked up): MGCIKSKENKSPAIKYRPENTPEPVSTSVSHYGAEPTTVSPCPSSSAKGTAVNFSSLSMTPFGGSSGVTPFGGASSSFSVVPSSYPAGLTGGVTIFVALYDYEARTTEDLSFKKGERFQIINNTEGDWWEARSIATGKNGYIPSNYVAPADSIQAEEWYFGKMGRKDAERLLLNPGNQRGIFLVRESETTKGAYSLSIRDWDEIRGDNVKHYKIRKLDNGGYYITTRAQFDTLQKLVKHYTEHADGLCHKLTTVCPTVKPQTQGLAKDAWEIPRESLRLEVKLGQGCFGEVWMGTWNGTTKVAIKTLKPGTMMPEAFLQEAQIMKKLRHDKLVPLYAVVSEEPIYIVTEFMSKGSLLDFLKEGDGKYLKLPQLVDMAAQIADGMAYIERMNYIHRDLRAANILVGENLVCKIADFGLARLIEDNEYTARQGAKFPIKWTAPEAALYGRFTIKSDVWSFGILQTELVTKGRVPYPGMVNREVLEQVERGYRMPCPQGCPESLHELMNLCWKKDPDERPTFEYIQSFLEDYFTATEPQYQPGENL
# Outline: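 In this qHTS format, inhibition is expressed relative to DMSO controls with enzyme (maximum) and without enzyme (minimum). The 60 min room-temperature reaction uses 0.1 mM ATP, with ADP detected by luminescence.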
smiles,measurement,setting,value
CCOc1ccc2c(c1)C(C)=CC(C)(C)N2,Potency,[1],27.3 µM (active)
same,activation,[2],3.65% (inactive)
same,outcome,[3],inactive
same,outcome,[4],inactive
same,outcome,[5],inactive
same,activation,[6],3.55% (inactive) and 2.98% (inactive)
same,max response,[7],-4.24% (inactive) and -2.12% (inactive)
same,outcome,[8],inactive
same,max response,[9],-1.53% (inactive) and -25.3% (inactive)
CCCCC(CC)COC(=O)CC(C(=O)OCC(CC)CCCC)S(=O)(=O)O (stereo not drawn),Potency,[1],43.3 µM (active)
same,activation,[2],1.7% (inactive)
same,activation,[10],-3.42% (inactive)
same,activation,[6],0.833% (inactive)
same,max response,[9],-6.73% (inactive)
CC1=CCC(C(C)(C)O)CC1 (stereo not drawn),activation,[2],-5.6% (inactive)
same,activation,[10],-1.34% (inactive)
same,activation,[6],0.596% (inactive)
same,max response,[7],-2.04% (inactive)
same,max response,[9],3.37% (inactive)
CCOc1cc2ncc(C#N)c(Nc3ccc(OCc4ccccn4)c(Cl)c3)c2cc1NC(=O)/C=C/CN(C)C,Potency,[11],7.49 µM (active)
same,"viability, percent of control",[12],1.48%
same,Potency,[13],23.5 µM (active)
same,outcome,[14],inactive
O=c1cc(C2=CC=CC3Sc4ccccc4SC23)oc(N2CCOCC2)c1 (stereo not drawn),"viability, percent of control",[12],31.5%
same,Potency,[15],8.33 µM (active)
same,Potency,[13],7.43 µM (active)
same,Potency,[16],inactive
same,outcome,[14],inactive
